# Source: PubChem
# A selection: hits, their analogues and other compounds. The true share with any hit is near 4.3%.
# PfHsp40 yeast: compounds rescuing yeast from Plasmodium falciparum HSP40 toxicity. growth rescue, % at 12.5 µM. 340,000 tested, 0.68% active. AID 504582. S. cerevisiae expressing PfHsp40, growth rescue, ATP luminescence; in the data active means growth rescue above about 28%, passing the limit was not always enough; inconclusive means no clear call, values can overlap the other calls;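 further: yeast W303a lacking pdr1 and pdr3 grown in galactose medium; growth measured after three days at 30 °C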
# Anthrax LF prot: anthrax lethal factor protease inhibition; multiplex microsphere protease cleavage assay, LF; 360,000 tested, 0.12% active; P15917; inhibition, % at 10 µM; further: plate controls were buffer without enzyme for full effect and enzyme alone for no effect
# BoNT-A LC inh2: blocks Botulinum neurotoxin A light chain protease. multiplex microsphere protease substrate cleavage, flow cytometry. inhibition, % at 10 µM. 360,000 tested, 0.17% active. AID 588499; further: plate controls were buffer without enzyme for full effect and enzyme alone for no effect
# MazEF act: MazEF (E. coli) toxin RNase activation; P0AE70; AID 504720; activation, % at 20 µM; 350,000 tested, 0.32% active; FAM/BHQ RNA-DNA oligo cleavage fluorescence, 5 h; in the data active means activation above about 50%
# Target sequence (P0AE70 whole entry, looked up): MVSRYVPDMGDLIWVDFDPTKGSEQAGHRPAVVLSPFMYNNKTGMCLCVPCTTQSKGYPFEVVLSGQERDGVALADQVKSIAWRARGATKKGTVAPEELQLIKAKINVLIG
# BoNT-F LC inh: BoNT F light chain protease inhibition. Multiplex microsphere protease cleavage assay, flow cytometry. inhibition, % at 10 µM. 360,000 tested, 0.22% active. AID 588497; in the data active means inhibition above about 35%, passing the limit was not always enough; inconclusive means no clear call, values can overlap the other calls; further: plate controls were buffer without enzyme for full effect and enzyme alone for no effect
# Autofluor counter: flagged as autofluorescent in microsphere protease counterscreen; compound autofluorescence counterscreen, microsphere flow cytometry; active compounds read high; AID 624483; 360,000 tested, 3.1% active; fluorescence intensity (no concentration beside the values); in the data active means fluorescence intensity above about 16000; inconclusive means no clear call, values can overlap the other calls
# * hit, by the source's call; i = inactive; ? = inconclusive; / = no result given. Unless noted, no stated cut-off is given here; in the data, active means inhibition above about 30%; inconclusive means no clear call, values can overlap the other calls; inactive means below that.
SMILES,PfHsp40 yeast,Anthrax LF prot,BoNT-A LC inh2,MazEF act,BoNT-F LC inh,Autofluor counter
COc1cc2c(cc1NC(=O)C(C)N1CCN(S(=O)(=O)c3ccc(C)c(C)c3)CC1)oc1ccccc12 (stereo unspecified),-0.7,0.0,0.6,5.7,-1.9,16646*
Cc1cccc(N(C(=O)CS(=O)CC(=O)Nc2ccc3c(c2)OCO3)C(C)C(=O)NC2CCCC2)c1C (stereo unspecified),-2.8,-7.7,-0.7,6.2,-5.0,4363
N#Cc1ccccc1OCC(=O)OCC(=O)NC1CC1,-0.7,-5.3,0.2,4.4,-1.5,5526
CNc1cccc(-c2ccccc2CO)n1,/,7.0,0.1,/,4.5,3735
Cc1ccc(NC(=O)/C=N/OCC(=O)NCc2ccccc2Cl)cc1,1.2,4.3,-0.4,-3.4,-3.7,4515
c1csc(-c2nnc(-c3ccc(N4CCOCC4)cc3)o2)c1,0.1,-1.6,0.7,1.6,1.6,20353*
OCCC1CN(Cc2cccn2-c2ccccn2)CCN1Cc1ccccc1 (stereo unspecified),0.5,3.2,-0.3,597.9*,-2.8,4414
CCOC(=O)C1=C(C)NC(=O)NC1c1cccc(OC)c1OCc1ccccc1Cl (stereo unspecified),-1.0,-2.6,?,-1.6,-2.4,23671*
Cc1ccc(NC(=O)c2cc(-n3cnnc3)ccc2Cl)cc1,0.4,-1.1,-1.1,2.2,-2.5,16625*
Cc1ccc2c(Cl)c(C(=O)N/N=C/c3cccn3C)sc2c1,-0.2,1.2,-0.8,71.5*,2.2,2086
CC(C)CCN1CCN=C1Nc1ccccc1,-1.1,0.7,0.1,7.3,-6.7,3783
CC1(C)N=C(c2ccc(Cl)cc2)C(=O)N1,-1.1,-2.4,-0.5,1.7,-3.5,23886*
CCN(c1ccccc1)S(=O)(=O)c1csc(C(N)=O)c1,-0.8,0.9,-2.5,-2.3,-1.2,3784
CC(=O)Nc1ccc(NC(=O)C2C3C=CC(C3)C2C(=O)O)cc1 (stereo unspecified),0.0,0.5,3.4,7.7,-8.7,3975
COc1cccc(OC)c1C(=O)N1CCOCC1,-0.5,0.3,?,0.1,1.2,22982*
O=C(Nc1ncccc1O)c1cccc(S(=O)(=O)N2CCCc3ccccc32)c1,62.3*,0.3,-1.3,0.0,3.6,5416
COCCn1c(SCc2csc(-c3ccccc3)n2)nc2ccccc21,1.8,-0.6,?,-3.3,-6.0,22786*
Cc1ccc(OCC(O)CN2CCC(Cc3ccccc3)CC2)c(C)c1 (stereo unspecified),1.3,-3.4,-1.3,3.1,-4.8,5520
Cc1cc(C)cc(NC(=S)N=Nc2c(O)n(C)c3ccc(S(=O)(=O)N4CCOCC4)cc23)c1,-1.0,15.2,36.8*,4.1,3.5,1933
CCOc1ccc(S(=O)(=O)N2CCN=C2c2ccccc2)cc1,1.6,-7.2,-0.3,-5.1,-2.7,5692
N#C/C(=C\c1ccc(N2CCOCC2)o1)C(=O)Nc1ccc(O)cc1,2.2,-1.1,-0.7,-729.5,1.7,4565
C=CCn1cc(C(=O)NCc2ccco2)c(=O)c2cc(S(=O)(=O)N3CCCCCC3)ccc21,2.1,-7.6,-2.4,-1.9,-3.2,16902*
Cc1nn(C)c(C)c1/C=N/NC(=O)C(C)(C)Oc1ccc(Cl)cc1,-0.8,-4.6,?,-2.1,-1.8,24501*
Cc1cccc(OCC(=O)NCCN2CCOCC2)c1,-0.2,-1.9,-2.5,-7.3,-5.3,20366*
CN1C(=O)C(=Cc2c(OCc3cnc(Cl)s3)ccc3ccccc23)C(=O)N(C)C1=O,125.2*,-5.4,-0.3,-2.4,-5.0,3906
SMILES,PfHsp40 yeast,Anthrax LF prot,BoNT-A LC inh2,MazEF act,BoNT-F LC inh,Autofluor counter
CCOC(=O)CSc1ncc(OC)c(Sc2ccc(OC)cc2)n1,0.5,0.4,-0.1,-0.5,0.6,20771*
CCOC(=O)c1c(N)sc2c(O)c(Br)ccc12,-0.6,-1.7,-0.4,-4.6,-1.9,20732*
Cc1noc(C)c1S(=O)(=O)Nc1ccc(O)c2c(=O)cc(-c3ccccc3Cl)oc12,3.8,-6.0,-0.2,6.1,-0.3,3595
CC(=O)NC1C(c2nc3ccccc3s2)=C(c2ccccc2)C(=O)N1c1ccc(C)cc1 (stereo unspecified),-0.7,-10.4,-0.1,10.6,-7.7,4253
CN(C)C(CNC(=O)c1ccc(NS(=O)(=O)c2ccc(F)cc2)cc1)c1ccco1 (stereo unspecified),-0.1,-26.7,-128.2,9.0,-186.1,36456*
Cc1ccc(NC(=O)NCCCN2CCCC2=O)cc1C,-0.2,-6.0,-2.2,0.4,3.2,4794
COc1ccc(CC2CCOC2=O)cc1 (stereo unspecified),-0.6,-8.7,4.9,-1.0,9.5,20533*
Cc1cccc(N2C(=O)c3cccc4c(N)ccc(c34)C2=O)c1,-0.5,-3.3,5.0,i,28.3,4324
CCc1ccc(OCC(=O)NNC(=S)NC(=O)C2CC2)c(Br)c1,47.7*,-2.2,1.6,4.9,1.3,5479
COc1ccc(-n2c(SCc3cccnc3)nc3c(c2=O)SCC3)cc1OC,0.3,-5.8,2.0,-7.8,-4.7,3808
COC(=O)CSc1nnc(CNC(=O)c2ccc(S(=O)(=O)N3CCOCC3)cc2)n1C,-0.4,1.6,0.3,8.1,1.3,2007
COc1cccc(NC(=S)N2CCN(C/C=C/c3ccccc3)CC2)c1,-0.4,-3.1,-1.5,-7.6,-5.8,22410*
CCCCC(=NCCO)C1=C(O)C(C(=O)OC)C(C)(C)CC1=O (stereo unspecified),-0.8,-3.4,-0.1,7.7,-4.0,2421
CCN(CC)C(=O)c1cn(CCC#N)nc1-c1ccc2ccccc2c1,-1.2,-4.1,-3.6,-4.4,5.3,4035
COc1ccc(Cl)cc1C(=O)NCCN1CCOCC1,-2.3,/,/,-2.2,/,/
CC(NC(=O)c1ccc([N+](=O)[O-])o1)C12CC3CC(CC(C3)C1)C2 (stereo unspecified),-1.4,-3.0,-0.7,5.2,-4.9,5230
CC(=NNC(=S)N1CCCC1)c1ccccn1,/,16.7,4.7,-0.8,25.1,3636
CCCCCC(=O)N1C[C@@H](n2cc(C3CC3)nn2)[C@H](O)C[C@@H]1c1ccccc1,/,-6.2,0.2,1.9,3.5,3738
Clc1ccccc1-c1nnc2sc(-c3ccco3)nn12,0.0,0.7,-2.0,7.8,-2.5,23775*
NNC(=O)c1cn2ccccc2n1,0.7,-5.3,?,1.0,1.0,19411*
CC(C)C(=O)N1CCCCCCN1C(=O)C(C)C,/,-4.8,-0.9,4.1,6.0,2966
CCn1c(COc2ccc3c(c2)CCCC3)nnc1SCC(=O)Nc1nccs1,3.2,-2.2,-0.4,-3.3,0.8,20125*
CC(/C=N\NC(=O)c1cccnc1)c1ccccc1 (stereo unspecified),-0.9,-1.2,-0.9,-8.1,-6.0,8156
Cc1ccc2c(cnn2C(=O)CCC(=O)N2CCCCC2)c1,0.3,-7.5,-0.5,-1.8,-4.1,4451
